Screens deposited in PubChem by National Center for Advancing Translational Sciences (NCATS).
Rows were chosen to be rich in hits. Some 11% of all compounds tested hit in one or more screens of this group.
G9a block – G9a (human) methyltransferase inhibition. Potency, µM (series often up to 102 µM), most hits filed as inhibitors. Q96KQ7. G9a H3K9 monomethylation, AlphaScreen, 2 h. 8.8% of 350,000 active. AID 504332; also: nearly all actives have a fitted effect of over 75% in size
Target sequence (Q96KQ7 913-1193 limits assumed): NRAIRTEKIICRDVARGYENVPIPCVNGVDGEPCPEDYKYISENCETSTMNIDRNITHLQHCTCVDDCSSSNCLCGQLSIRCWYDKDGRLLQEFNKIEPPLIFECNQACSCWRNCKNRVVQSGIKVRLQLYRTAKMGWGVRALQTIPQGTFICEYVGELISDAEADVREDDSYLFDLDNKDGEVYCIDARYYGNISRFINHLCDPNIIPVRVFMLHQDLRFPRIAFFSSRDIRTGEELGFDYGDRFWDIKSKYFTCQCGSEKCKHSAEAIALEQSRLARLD
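Readings reflect AlphaScreen signal from monomethyl-H3K9 antibody detection. HMT at 20 nM; substrate b-H3K9 500 nM; cofactor SAM 20 uM; 2 h RT reaction; compounds tested as titrations in qHTS with 15 min preincubation.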
JMJD2A Tudor inh – blocks the human JMJD2A Tudor domain | O75164 | 4.4% of 390,000 active | Potency, µM (highest dose often 114 µM), hits mostly inhibitors | AlphaScreen JMJD2A-Tudor / H3K4me3 peptide binding; also: nearly all actives have a fitted effect of over 50% in size
HP1b chromo inh – HP1-beta chromodomain-methylated histone interaction inhibition; AlphaScreen HP1-beta / biotin-H3K9me3 peptide binding; P83916; 0.56% of 390,000 active; Potency, µM (series often up to 114 µM), most hits filed as inhibitors; also: nearly all actives have a fitted effect of over 70% in size
Target sequence (P83916 whole entry, looked up): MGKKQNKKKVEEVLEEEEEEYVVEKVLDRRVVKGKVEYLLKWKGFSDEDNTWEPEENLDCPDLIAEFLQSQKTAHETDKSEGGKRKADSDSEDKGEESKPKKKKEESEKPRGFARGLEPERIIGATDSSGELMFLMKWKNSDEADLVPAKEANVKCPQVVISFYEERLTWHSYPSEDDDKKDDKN
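AlphaScreen: HP1-beta (50 nM) preformed 30 min with biotin-H3(1-18)K9me3 peptide (50 nM) in PBS pH 7.4, 0.01% Tween-20. Compound added for 30 min at RT, then streptavidin donor/nickel chelate acceptor beads (10 ug/mL) for 30 min.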
L3MBTL1 block – inhibitors of human L3MBTL1; AlphaScreen L3MBTL1–H3K9me1 peptide binding; Potency, µM (titrated, usually from 57.1 µM), actives largely listed as inhibitors; 0.66% of 230,000 active; also: nearly all actives have a fitted effect of over 60% in size
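Displacement of a biotinylated histone H3(1-15) peptide monomethylated at Lys9 (75 nM) from L3MBTL1 (50 nM) was measured by AlphaScreen after a 30 min room-temperature compound incubation; cefsulodin titration served as intraplate control.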
BAZ2B inh – BAZ2B (human) inhibition. AlphaScreen BAZ2B-H3K14Ac peptide displacement. AID 504333. Potency, µM (doses to about 114 µM), hits mostly inhibitors. 4.4% of 360,000 active. Q9UIF8; also: nearly all actives have a fitted effect of over 60% in size
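AlphaScreen displacement of biotin-H3(5-23)K14Ac peptide (50 nM final) from BAZ2B (50 nM final) in PBS pH 7.4, 0.01% Tween-20; complex preformed 30 min RT, then compounds (top 110 uM) 30 min RT, beads 20 min dark.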
Each line names hits and unclear results; the compound was inactive in the other large screens. Calls follow the shape of the dose curve; as a rule, active = well fitted inhibition curve with a large enough effect; inconclusive = small, poorly fitted or top-dose-only effect; inactive = no such curve, though single readings can be large or run the other way.

COc1ccccc1NC(=O)CCNS(=O)(=O)c1ccc2[nH]c(=O)oc2c1	JMJD2A Tudor inh 35.5µM (no result: L3MBTL1 block)
CCOc1cc(N2CCOCC2)c(OCC)cc1NC(=O)CN1CCCC1	G9a block 3.16µM, JMJD2A Tudor inh inconclusive, BAZ2B inh 12.6µM
Cc1cc(C)nc(Nc2ccc(N3CCOCC3)cc2)n1	G9a block 50µM
O=C(c1ccc([N+](=O)[O-])o1)N1CCN(Cc2ccccc2)CC1	none (no result: G9a block)
CCOc1ccc(/C=C2/SC(=S)N(C(C(=O)O)c3ccccc3)C2=O)cc1OCC (stereo not given)	G9a block 45µM, JMJD2A Tudor inh inconclusive, HP1b chromo inh inconclusive, BAZ2B inh 79µM (no result: L3MBTL1 block)
CCS(=O)(=O)N1Cc2ccccc2CC1C(=O)NCC12CC3CC(CC(C3)C1)C2 (stereo not given)	none (no result: L3MBTL1 block)
CCOc1cc(N2CCOCC2)c(OCC)cc1NC(=O)C1CCCC1	G9a block 7.94µM (no result: L3MBTL1 block)
CCOC(=O)c1sc(NCc2ccco2)c(-c2nc3ccccc3s2)c1N	JMJD2A Tudor inh inconclusive
C#CCOCCOCCOCCNc1nc(N2CCN(C(=O)Cn3cc(CCCN=C(N)N)nn3)CC2)nc(N2CCN(C(=O)[C@H]([C@@H](C)O)n3cc(CCCCN)nn3)CC2)n1	none
CN(C)c1ccc(/C=C/c2ccc3ccccc3[n+]2C)cc1	G9a block 7.9µM, JMJD2A Tudor inh 79µM, HP1b chromo inh inconclusive, BAZ2B inh 45µM
COc1ccccc1CNc1ccc(-c2nc(C(C)C)no2)cc1[N+](=O)[O-]	none (no result: L3MBTL1 block)
CC(=O)Nc1ccc(S(=O)(=O)Nc2cccc(-c3ccc(N4CCC(C)CC4)nn3)c2)cc1	none (no result: L3MBTL1 block)
CCCCn1c(SCC(=O)c2ccccc2)nc2sc3c(c2c1=O)CCCC3	none (no result: L3MBTL1 block)
Oc1ccc(CN2CCCCC2)c2cccnc12	G9a block inconclusive, JMJD2A Tudor inh 8.9µM, L3MBTL1 block inconclusive, BAZ2B inh 3.2µM
Cc1ccc(C(=O)C2=C(O)C(=O)N(Cc3cccnc3)C2c2ccc(N(C)C)cc2)o1 (stereo not given)	G9a block 35µM (no result: L3MBTL1 block)
O=C(CN1C(=O)COc2ccc(S(=O)(=O)NC3CCCC3)cc21)NCc1ccccc1Cl	none (no result: L3MBTL1 block)
CCCOc1ccc(C2C(C(=O)c3ccco3)=C(O)C(=O)N2CCN2CCOCC2)cc1OC (stereo not given)	G9a block inconclusive (no result: JMJD2A Tudor inh, HP1b chromo inh)
COc1ccc(N2CCN(C(=O)c3ccc4nc(N5CCCCC5)sc4c3)CC2)cc1	G9a block 8.91µM, BAZ2B inh 39.8µM
COCCNC(=S)N(CCc1c(C)[nH]c2ccc(F)cc12)Cc1cccs1	G9a block inconclusive, JMJD2A Tudor inh inconclusive (no result: L3MBTL1 block, BAZ2B inh)
OC1CCN(Cc2nc(Cc3ccccc3Cl)no2)CC1	none
COc1ccc(NC(=O)CSCC(=O)N(C)Cc2ccc3c(c2)OCCO3)cc1	none
Cn1c(SCc2cccc3ccccc23)nnc1-c1ccco1	G9a block 15.8µM
CC(/C=C1\SC(=S)N(C(C(=O)O)C(C)C)C1=O)=C\c1ccccc1 (stereo not given)	JMJD2A Tudor inh inconclusive, BAZ2B inh 25.1µM (no result: G9a block)
CNC(=S)N(CCc1c(C)[nH]c2ccc(C)cc12)Cc1ccco1	G9a block 44.7µM, JMJD2A Tudor inh inconclusive, BAZ2B inh 50.1µM
